ERb SRC1 inh: ER-beta (human) coactivator binding inhibition. Q92731. inhibition, % at 25.6 µM. 1.3% of 86,000 active. AID 633. TR-FRET ER-beta LBD / SRC1-Cy5 peptide binding; receptor agonist-loaded with 1 µM estradiol;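 active = compounds whose percent inhibition of the receptor-coactivator binding signal exceeds about 50% in the single-dose screen, limit read from the data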
Smad3 inh: Smad3 (human) transcription factor binding inhibition; inhibition, % at 25 µM; 0.29% of 88,000 active; TR-FRET Smad3/Dy647-FoxH1 peptide binding, europium anti-His; P84022;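 active = compounds that reduce the energy-transfer binding signal between the protein and its labelled peptide by more than half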
Target sequence (P84022 whole entry, looked up): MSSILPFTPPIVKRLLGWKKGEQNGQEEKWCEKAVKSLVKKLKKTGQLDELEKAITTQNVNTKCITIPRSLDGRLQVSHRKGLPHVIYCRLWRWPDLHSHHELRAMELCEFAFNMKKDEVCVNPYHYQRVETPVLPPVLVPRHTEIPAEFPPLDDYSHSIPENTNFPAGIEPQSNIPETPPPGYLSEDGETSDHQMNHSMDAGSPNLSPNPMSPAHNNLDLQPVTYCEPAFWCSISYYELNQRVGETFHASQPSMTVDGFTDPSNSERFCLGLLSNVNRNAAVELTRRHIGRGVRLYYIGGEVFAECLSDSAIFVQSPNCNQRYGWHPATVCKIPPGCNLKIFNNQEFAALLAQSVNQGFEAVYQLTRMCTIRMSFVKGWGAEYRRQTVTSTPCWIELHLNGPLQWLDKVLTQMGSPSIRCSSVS
ERa coact inh: blocks coactivator binding to human estrogen receptor alpha; inhibition, % at 25.6 µM; TR-FRET ER-alpha LBD / SRC-1 peptide, estradiol-bound; 1.7% of 86,000 active; in the data active = inhibition above about 50%
ERa SRC1 pot: enhances coactivator binding to human estrogen receptor alpha; TR-FRET ERalpha-LBD/SRC-Cy5 coactivator binding, 2 h; 100 = basal binding, no effect; coactivator binding (% of control), % at 25.6 µM; 1.3% of 86,000 active; AID 639; in the data active = activity above about 200%;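 note: binding measured in presence of low estradiol as agonist stimulus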
Calb biofilm kill: kills Candida albicans biofilms. inhibition, % at 6 µM. C. albicans biofilm + clotrimazole, Alamar Blue. AID 834. 0.14% of 85,000 active;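 active = inhibition above 20%; inactive = inhibition below 20%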;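 note: preformed 24 hr biofilms exposed to compound for 48 hr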
Each line names hits and unclear results; the compound was inactive in the other large screens; [ ] = remark or other dose. Rows were chosen to be rich in hits. Some 3.6% of all compounds tested hit in one or more screens of this group.

O=C(Nc1ccc2nn(-c3ccccc3)nc2c1)c1ccc2c(c1)OCCO2	none
N#Cc1cc(Sc2ccccn2)c(Sc2ccccn2)cc1C#N	ERa SRC1 pot 213.5
Cc1ccc(F)cc1NC(=O)c1cccc2nccnc12	ERa SRC1 pot 370
Clc1ccc(-c2nc3n(n2)Cc2ccccc2-3)cc1	ERa SRC1 pot 288.6
Cc1nc(SCC(=O)Nc2ccc3c(c2)OCCO3)c2oc3ccccc3c2n1	ERa coact inh 79[fluorescence artefact?], ERa SRC1 pot 732[fluorescence artefact?]
COc1ccc(C=Nc2c(O)ccc3ccccc23)cc1OC	none (no result: ERb SRC1 inh, ERa coact inh, ERa SRC1 pot, Calb biofilm kill)
O=C(CSc1nnc(C2CC2)n1Cc1ccccc1)NCc1ccccc1	none
Cc1ccccc1CN1CCNC(=O)C1CC(=O)O (centres undefined)	Calb biofilm kill 28
c1ccc2c(c1)OCC(c1nnc3sc(-c4cnccn4)nn13)O2 (centres undefined)	ERb SRC1 inh 82[fluorescence artefact?], ERa coact inh 92[fluorescence artefact?]
N#Cc1c(NC(=O)CSc2ncnc3sccc23)oc(-c2ccco2)c1-c1ccco1	ERb SRC1 inh 73.3[fluorescence artefact?], ERa coact inh 90.4[fluorescence artefact?]
O=C(NCc1cccs1)C1CCC(=O)N1C1CCCCC1 (centres undefined)	none
O=C(CSc1nc2c(c(=O)[nH]1)CCCC2)Nc1ccc(Cl)cc1F	none
COc1ccc(-c2nn3c(-c4ccccc4)nnc3s2)cc1	ERa SRC1 pot 202.8[fluorescence artefact?]
CC(=O)Nc1cccc(C(=O)Nc2ccccc2C(=O)O)c1	none
O=S(=O)(Cc1ccccc1)c1cnc2ccccc2n1	none
O=C(CSc1nc2ccccc2s1)NC(=O)NCc1ccco1	none
Cc1cccc(N(CC(=O)Nc2ccc(F)cc2)S(C)(=O)=O)c1	Calb biofilm kill 55
O=C(O)CSc1n[nH]c(=O)[nH]c1=O	none (no result: ERb SRC1 inh, ERa coact inh, ERa SRC1 pot, Calb biofilm kill)
CC(C)CCN1C(=O)c2ccc(C(=O)NCC3CCCO3)cc2C1=O (centres undefined)	none
CS(=O)(=O)N(CC(=O)NCc1ccc2c(c1)OCO2)Cc1ccccc1	none
O=C1c2ccccc2[C@@H]([C@H]2c3ccccc3C(=O)c3cc(Br)ccc32)c2ccc(Br)cc21	none (no result: ERb SRC1 inh, ERa coact inh, ERa SRC1 pot, Calb biofilm kill)
O=C(O)[C@@H]1[C@H]2O[C@H]([C@@H](Br)[C@H]2Br)[C@@H]1C(=O)O	none (no result: ERb SRC1 inh, ERa coact inh, ERa SRC1 pot, Calb biofilm kill)
CSc1nc2ccc3nc(NC(=O)c4ccccc4)sc3c2s1	ERa coact inh 55[fluorescence artefact?], ERa SRC1 pot 223[fluorescence artefact?]
Cc1n[nH]c(C)c1S(=O)(=O)N(CC(=O)N1CCc2ccccc21)c1ccc(C(C)C)cc1	ERb SRC1 inh 50.3, ERa coact inh 54.2[fluorescence artefact?]
CCc1c(C)nc(SCC(N)=O)c(C#N)c1C	none
COc1cccc(-c2cc3nc(-c4ccccc4)cc(N4CCC5(CC4)OCCO5)n3n2)c1	ERa SRC1 pot 210
COc1ccc2c(c1)c(=O)oc1cc(OCC(=O)N3CCCC(C)C3)ccc12 (centres undefined)	none
COc1ccc(OC)c(N(CC(=O)N2CCc3ccccc3C2)S(C)(=O)=O)c1	none
CC(=O)c1c(N2CCN(C)CC2)[nH]c(-c2ccccc2)nc1=S	none
Cc1cc(SCC(=O)c2ccc(Br)cc2)cc(C)[o+]1	none (no result: ERb SRC1 inh, ERa coact inh, ERa SRC1 pot, Calb biofilm kill)
C=CCn1c(SCc2cc(=O)n3ccsc3n2)nnc1C1CCCCC1	ERb SRC1 inh 55.5[fluorescence artefact?], ERa coact inh 81.5[fluorescence artefact?]
O=C(C1Cc2ccccc2CN1S(=O)(=O)c1ccc(F)cc1)N1CCOCC1 (centres undefined)	none
Cc1cccc(N2C(=O)CN=C2Nc2nc(C)cc(C)n2)c1	none
O=C(O)[C@@H](O)[C@@H](O)[C@H](O)[C@H](O)CO	none (no result: ERb SRC1 inh, ERa coact inh, ERa SRC1 pot, Calb biofilm kill)
COC(=O)c1ccc(OCC(O)CN(CC(C)C)CC(C)C)cc1 (centres undefined)	none
NC[C@H]1O[C@H](n2cnc3c(=O)[nH]c(N)nc32)[C@@H](O)[C@@H]1O	none (no result: ERb SRC1 inh, ERa coact inh, ERa SRC1 pot, Calb biofilm kill)
COc1cccc(/C=C2\N=C(c3c(-c4ccccc4)noc3C)OC2=O)c1OC	ERa coact inh 67.7
C[C@H](NC(=O)C1(c2ccccc2)CCN(C(=O)[C@H]2CSCN2C(=O)OC(C)(C)C)CC1)C(=O)O	none
CC(=O)OC1=C(C#N)Cn2ccc3cccc1c32	ERa coact inh 61.0[fluorescence artefact?]
O=C(Nc1cccnc1)c1ccc(S(=O)(=O)N2CCCCCC2)cc1	ERa coact inh 51.7[fluorescence artefact?]
Cc1[nH]nc(SCC(=O)N2CCCCC2)c1[N+](=O)[O-]	ERa SRC1 pot 691[fluorescence artefact?]
N#Cc1c(N)nc(SCc2ccccc2)c(C#N)c1-c1ccco1	ERa SRC1 pot 213
Cc1sc2nc3c4ccccc4c(NCc4ccco4)nn3c(=O)c2c1C	ERa coact inh 55.8[fluorescence artefact?] (no result: Calb biofilm kill)
COc1ccc(NC(=O)c2nc3nccc(C)n3n2)cn1	none
Cc1cccc(N2CCN(C(=O)n3ccnc3)CC2)c1C	none
CCc1sc(C(=O)Nc2ccsc2C(=O)OC)cc1Br	ERa SRC1 pot 237
